The panel holds about 83,000 compounds, 20% with a hit somewhere; the sample as a whole holds those more often.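 Single-concentration screen, 48 h exposure, 96-well plates. Endpoint: percent growth. Below 10 = active.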 A number with no mark means an inactive call. Active and inactive are the calls of the source.
System: HOP-92 NSCLC
Assay: NCI-60 one-dose screen, 48 h (100 = growth as untreated, 0 = no growth, -100 = all killed)
Details: 10 µM unless noted
Description: Growth inhibition of the HOP-92 human Non-Small Cell Lung tumor cell line is measured as a screen for anti-cancer activity. Cells are grown in 96 well plates and exposed to the test compound for 48 hours. Compounds are tested at a single concentration, which is 10^-5 M for most compounds. The reported endpoint is percent growth (GI% or GIPRCNT), where numbers from 0 - 100% represent growth inhibition, and numbers from -100% - 0 represent cell death. For example, a value of 40 represents 60% growth inhibition. A value of 0 means no net growth occurred over the course of the experiment. A value of -40 indicates 40% of cells at the beginning of the experiment died by the end of the experiment. A value of -100 means all cells are dead at the end of the experiment.
NCI-60 Human Tumor Cell Lines Screen was performed using the standard one-dose NCI protocol, which is described in more detail at https://dtp.cancer.gov/discovery_development/nci-60/default.htm.
Compounds with GIPRCNT values below 10 were considered active. Activity score was based on GIPRCNT using the following formula: […]
Score is 0 for GIPRCNT values of 100 or above, 50 for GIPRCNT values of 0, and 100 for GIPRCNT values of -100.

Row | SMILES | growth
1 | COc1cccc(NC(=O)c2sc3nc(C)c(C(C)=O)cc3c2N)c1 | 52%
2 | COc1cc(C)c(C2C(C#N)=C(N)Oc3n[nH]c(-c4cccs4)c32)cc1C(C)C (stereo not given) | 99.7%
3 | O=C(Cc1ccc(/C=C/C(=O)c2ncc[nH]2)cc1)Nc1ccccc1 | 83.6%
4 | O=c1nc2oc3ccc4ccccc4c3cc-2s1 | 14.2%
5 | CN(C)CCN1C(=O)c2cccc3c(N)ccc(c23)C1=O | 19.9%
6 | Cc1ccc2c(c1)C(=O)/C(=C/c1cccc(OCC(=O)c3ccc(Cl)cc3)c1)CS2 | 61.5%
7 | CN(C)CCCNc1c2ccccc2nc2ccccc12 | 180%
8 | CCn1c(O)c(/C=N/NC(=O)C(C)c2ccc(CC(C)C)cc2)sc1=S (stereo not given) | 39.9%
9 | C=C1C(=O)O[C@H]2[C@H]1CC/C(C=Nc1ccc(C(F)(F)F)cc1N)=C\CC[C@@]1(C)O[C@@H]21 | 27%
10 | CCOC(=O)c1c(C(=O)OCC)c2cc(-c3ccn4c(C(=O)c5ccccc5)c(C(=O)OCC)c(C(=O)OCC)c4c3)ccn2c1C(=O)c1ccccc1 | 52.4%
11 | CCCCn1c(-c2ccc(C(=O)O/N=C(\N)c3ccc4c(c3)OCO4)cc2)nc(-c2ccccc2)c1-c1ccccc1 | 17.4%
12 | COc1ccc(C2CC(c3ccc(Cl)cc3)=NN2/C=C2\SC(=S)N(NC(=O)Cc3ccccc3Nc3c(Cl)cccc3Cl)C2=O)cc1 (stereo not given) | -2.84% (active)
13 | COc1ccc(NC(=O)c2ccc(/C=C/C(=O)c3ncc[nH]3)cc2)cc1 | 104%
14 | COc1ccc(/C=C/c2nc(-c3n[nH]c(=O)n3-c3ccccc3)c3ccccc3n2)cc1 | 101%
15 | COc1ccc(C(=S)N2CCN(c3cccc(Cl)c3)CC2)cc1 | 94.6%
16 | COc1cccc(-c2nc3sccn3c2-c2ccnc(NCCNS(=O)(=O)c3ccc(F)cc3)c2)c1 | 41%
17 | Cc1cc(N2CCN(c3ccnc4cc(Cl)ccc34)CC2)nc(NC2CCCCC2)n1 | 20.4%
18 | N#CN1CCC[C@H]1C(=O)N1CCc2c(-c3[nH]nc4ncccc34)cccc21 | -21.6% (active)
19 | Cc1ccc(O)c(N2C(=NCc3ccco3)NS(=O)(=O)c3cnccc32)c1 | 27.7%
20 | Cn1cc(-c2nonc2-c2c[nH]c3ccccc23)c2cccnc21 | 62.2%

Row | SMILES | growth
21 | COc1cc(/C=C/c2cc(O)c3cc(C(C)=O)c(=O)oc3c2)cc2c1O[C@]1(C)CC[C@@H](O)C(C)(C)[C@H]1C2 | 33.2%
22 | COc1cccc(-c2nc3sccn3c2-c2ccnc(NCCCNS(=O)(=O)c3cccc(Cl)c3)c2)c1 | 48.8%
23 | Cc1cc(N2CCCCCC2)nc(NC2CCCC(Nc3ccnc4cc(Cl)ccc34)C2)n1 (stereo not given) | -82% (active)
24 | O=C(CN1CCCCC1)Nc1ccc2oc(=O)ccc2c1 | 91.3%
25 | Clc1ccc2c(NCCNc3nc(N4CCOCC4)nc4ccccc34)ccnc2c1 | -41.6% (active)
26 | CC(=O)c1cc(C(=O)c2ccc3c(c2)Sc2ccccc2N3)n2ccccc12 | 46.1%
27 | COc1ccc(-c2nc3ccc(-c4nc5ccc(N6CCN(c7ccc(F)cc7)CC6)cc5[nH]4)cc3[nH]2)cc1OC | 63.6%
28 | C=C(C)C(=O)Nc1ccc(NC(C)C)cc1 | 143%
29 | OCc1ccc(N2CCc3cccc(F)c3C2)cc1Cl | 82.3% [0.1 µM]
30 | CC1=C[C@H]2c3c(c(O)c(O)c4oc5ccccc5c(=O)c34)[C@H](c3cc(O)c(O)c4oc5ccccc5c(=O)c34)[C@H]2C(C)(C)C1 | -5.31% (active)
31 | COc1ccc(SC2c3ccc(C)cc3Oc3nc(N)c(C#N)c(N)c32)cc1 (stereo not given) | -56.7% (active)
32 | CC(O)CN1CC(O)=C(c2nc3ccccc3s2)C1=N (stereo not given) | 88.1%
33 | NC(=O)c1cc(I)ccc1NC(=O)/C=C/c1ccccc1Cl | 48.3%
34 | COc1ccc(Nc2cc(C)nc(N3CCN(c4ccnc5cc(Cl)ccc45)CC3)n2)cc1 | 25.3%
35 | O=C1Nc2cc(-c3ccc(O)cc3)ccc2/C1=C/c1ccc[nH]1 | 10.8%
36 | COc1cc(C(=O)Oc2ccccc2OC(=O)c2cc(OC)c(OC)c(OC)c2)cc(OC)c1OC | 83.4%
37 | CC1=C(O)C(=O)C(C(C#N)(C#N)C(C#N)C#N)C1 (stereo not given) | 112%
38 | C#CCOc1ccc2ncnc(N3CCN(C(=O)CCl)CC3)c2c1 | 88.7% [8.25 µM]
39 | COc1cc2c(cc1-c1c(C)noc1C)ncc1nc(C3CCC(F)(F)CC3)n([C@H](C)COC(F)F)c12 | 32%
40 | CCOC(=O)c1cc(C(=O)c2ccc(O)c(O)c2)n2ccc(-c3ccn4c(C(=O)c5ccc(O)c(O)c5)cc(C(=O)OCC)c4c3)cc12 | 45.7%
